Laboratory results taken from PubChem BioAssay (NCATS).
Results filed as inconclusive are left out. A call without a number means that no potency is given here. Calls of active or inactive are those of the source. The call rests on the fitted dose curve; in most records, active means well fitted curve in the direction sought with a large enough effect; inconclusive means small, poorly fitted or top-dose-only effect, or another doubt; inactive means no such curve, though single readings can be large; an effect the other way counts as inactive or inconclusive.

Key:
[1] = NS1 protein of Zika virus - qHTS assay to identify small molecule inhibitors in human HEK 293 cells (AID 1347053); further: nearly all actives have a fitted effect of over 55% in size
How it was run: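 TR-FRET signal from two anti-ZIKV NS1 antibodies quantified NS1 in HEK 293 cells 24 h after MR766 infection at MOI = 0.5; compounds were added 1 h before virus. Uninfected cells and infected cells defined the NS1 normalization range.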

[2] = qHTS of pediatric cancer cell lines to identify multiple opportunities for drug repurposing: Primary screen for DAOY cells (AID 1347090); further: nearly all actives have a fitted effect of over 55% in size
How it was run: (§1)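 Cell viability, CellTiter-Glo luminescence; 500-1,000 cells/well, 8- or 11-point titration, 48 h compound exposure at 37 degrees C, 5% CO2. Controls: DMSO neutral, bortezomib 2.3 µM final as positive.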

[3] = qHTS of pediatric cancer cell lines to identify multiple opportunities for drug repurposing: Primary screen for SJ-GBM2 cells (AID 1347091)
How it was run: as §1

[4] = qHTS of pediatric cancer cell lines to identify multiple opportunities for drug repurposing: Primary screen for TC32 cells (AID 1347089); further: nearly all actives have a fitted effect of over 60% in size
How it was run: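 Luminescent ATP read-out (CellTiter-Glo) of metabolically active TC32 cells after 48 h exposure. Concentration-response curves came from 11-point (MIPE, 0.78 nM–46 µM) or 8-point (NPC, 0.59 nM–46 µM) primary titrations; follow-up used 11 points.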
Potency means the concentration at half of the fitted maximal effect.

Row | Compound | Potency [1] | Potency [2] | Potency [3] | Potency [4]
1 | O=C1OC2(c3ccc(O)cc3Oc3cc(O)ccc32)c2ccccc21 | inactive | inactive | inactive | 
2 | CCCCN1CCCC1C(=O)Nc1c(C)cc(C)cc1C (stereo unspecified) | inactive | inactive | inactive | 
3 | O=C(CCCN1CCC(O)(c2ccc(Br)cc2)CC1)c1ccc(F)cc1 | inactive |  | 21.1 µM (active) | inactive
4 | NC(=O)c1cc[n+](CC2=C(C(=O)[O-])N3C(=O)[C@@H](NC(=O)Cc4cccs4)[C@H]3SC2)cc1 | inactive | inactive | inactive | 
5 | CC(C)=CCC1C(=O)N(c2ccccc2)N(c2ccccc2)C1=O | inactive | inactive |  | 
6 | CC(=O)OCC(=O)NCCCOc1cccc(CN2CCCCC2)c1 | inactive | inactive | inactive | 
7 | Cc1ccccc1C(=O)Nc1ccc(C(=O)N2CCCC(N(C)C)c3ccccc32)cc1 (stereo unspecified) | inactive |  | 9.44 µM (active) | inactive
8 | CCOC(=O)c1cccc(N)c1 | inactive | inactive |  | 
9 | COc1cccc(CCc2ccccc2OCC(CN(C)C)OC(=O)CCC(=O)O)c1 (stereo unspecified) | inactive | inactive |  | 
10 | CC(=O)c1ccc2c(c1)N(CCCN1CCC(CCO)CC1)c1ccccc1S2 | inactive | inactive |  | 
11 | CCC(C(=O)OCCN(CC)CC)c1ccccc1 (stereo unspecified) | inactive | inactive |  | 
12 | O=c1[nH]c(=O)n([C@H]2CCCO2)cc1F | inactive |  | inactive | inactive
13 | O=C1c2ccccc2C(=O)C1c1ccccc1 | inactive | inactive | inactive | 
14 | CN1CCN(C(c2ccccc2)c2ccccc2)CC1 | inactive | inactive |  | 
15 | CC/C(=C(/CC)c1ccc(O)cc1)c1ccc(O)cc1 | inactive | 21.1 µM (active) |  | 
16 | CN(C)CCCOc1nn(Cc2ccccc2)c2ccccc12 | inactive | inactive |  | 
17 | CCCCCCCCCCCCCCNCCO | inactive | inactive | inactive | 
18 | C[C@H]1[C@H](NC(=O)/C(=N/OC(C)(C)C(=O)O)c2csc(N)n2)C(=O)N1S(=O)(=O)O (stereo in doubt) | inactive | inactive |  | 
19 | O=c1ccc2ccccc2o1 | inactive | inactive | inactive | 

Row | Compound | Potency [1] | Potency [2] | Potency [3] | Potency [4]
20 | O=C(O)CNC(=O)c1ccccc1 | inactive | inactive | inactive | 
21 | CN(C)CCOc1ccccc1Cc1ccccc1 | inactive |  | inactive | inactive
22 | C=C(CC)C(=O)c1ccc(OCC(=O)O)c(Cl)c1Cl | inactive |  | inactive | 
23 | C[C@@H]1CN(CCCn2c3ccccc3c3ccccc32)C[C@H](C)N1 |  | inactive |  | 
24 | COC1=CC(=O)C[C@@H](C)[C@]12Oc1c(Cl)c(OC)cc(OC)c1C2=O | inactive |  | 21.1 µM (active) | 
25 | COc1cc(C=C2CCC/C(=C\c3ccc(O)c(OC)c3)C2=O)ccc1O |  | 21.1 µM (active) |  | 
26 | Nc1ccc(C(=O)Nc2ccccc2N)cc1 | inactive |  | 13.3 µM (active) | 
27 | O=C(N/N=C/c1ccccc1O)c1ccncc1 |  | 4.22 µM (active) |  | 23.6 µM (active)
28 | CN(C(=O)CN(CCO)CC(=O)N(C)C(C)(C)Cc1ccccc1)C(C)(C)Cc1ccccc1 |  | inactive |  | 
29 | COc1cccc2c1C(=O)c1c(O)c3c(c(O)c1C2=O)C[C@@](O)(C(=O)CO)C[C@@H]3O[C@H]1C[C@H](N)[C@H](O)[C@H](C)O1 |  | 4.22 µM (active) |  | 
30 | CCCCC(CC)CN=C(N)NC(N)=NCCCCCCN=C(N)NC(N)=NCC(CC)CCCC (stereo unspecified) |  | 8.41 µM (active) | 1.06 µM (active) | 21 µM (active)
31 | CC(C)(C)CC(C)(C)c1ccc(OCCOCC[N+](C)(C)Cc2ccccc2)cc1 | 12.6 µM (active) |  | 21.1 µM (active) | 
32 | O=C(OCC(O)CO)c1ccccc1Nc1ccnc2cc(Cl)ccc12 (stereo unspecified) |  |  | inactive | inactive
33 | COc1ccc(CN2CCN(C(c3ccc(F)cc3)c3ccc(F)cc3)CC2)c(OC)c1OC |  | inactive |  | 
34 | CCCC(=O)Nc1ccc(OCC(O)CNC(C)C)c(C(C)=O)c1 (stereo unspecified) | inactive |  | inactive | 
35 | O=c1c(-c2ccccc2)c1-c1ccccc1 |  | 21.1 µM (active) |  | 
36 | CN(C)C(=S)SC(=S)N(C)C |  | 0.841 µM (active) |  | 3.74 µM (active)
37 | OCc1ccccc1O | inactive |  | inactive | 
38 | CCCCCCC[N+](CC)(CC)CCCCc1ccc(Cl)cc1 |  |  | 10.6 µM (active) | 

Row | Compound | Potency [1] | Potency [2] | Potency [3] | Potency [4]
39 | Oc1c(I)cc(Cl)c2cccnc12 |  |  | 18.8 µM (active) | 
40 | CCCCCCCCCCCCCCCC[N+](C)(C)CC |  | 13.3 µM (active) | 18.8 µM (active) | 
41 | CC(C)n1nc(-c2cc3cc(O)ccc3[nH]2)c2c(N)ncnc21 |  | 4.22 µM (active) |  | 2.1 µM (active)
42 | CCCCC(=O)O[C@]1(C(=O)CO)CC[C@H]2[C@@H]3CCC4=CC(=O)CC[C@]4(C)[C@H]3[C@@H](O)C[C@@]21C | inactive | inactive | inactive | 
43 | COc1cccc(OC)c1C(=O)N[C@@H]1C(=O)N2[C@@H]1SC(C)(C)[C@@H]2C(=O)O | inactive | inactive | inactive | 
44 | CCOc1ccc2nc3cc(N)ccc3c(N)c2c1 | inactive |  | inactive | 
45 | CCCCS(=O)(=O)N[C@@H](Cc1ccc(OCCCCC2CCNCC2)cc1)C(=O)O | inactive | inactive | inactive | 
46 | C[C@]12CCC(=O)C=C1CC[C@H]1[C@@H]3CC[C@](O)(C(=O)CO)[C@@]3(C)C[C@H](O)[C@@]12F | inactive | inactive | inactive | 
47 | CN1CCCC(CC2c3ccccc3Sc3ccccc32)C1 (stereo unspecified) |  | inactive |  | 
48 | COc1cc(C(=S)N2CCOCC2)cc(OC)c1OC | inactive | inactive | inactive | 
49 | OC[C@H]1O[C@@H](n2cnc3c(=S)nc[nH]c32)[C@H](O)[C@@H]1O |  | 0.422 µM (active) | 3.76 µM (active) | 1.67 µM (active)
50 | C[C@H](CCC(=O)O)[C@H]1CC[C@H]2[C@@H]3C(=O)C[C@@H]4CC(=O)CC[C@]4(C)[C@H]3CC(=O)[C@]12C | inactive | inactive | inactive | 
51 | CC(=O)N/N=C/c1ccc([N+](=O)[O-])o1 | inactive |  | inactive | 
52 | NC[C@H]1O[C@H](O[C@H]2[C@H](O)[C@@H](O[C@H]3O[C@H](CO)[C@@H](O)[C@H](N)[C@H]3O)[C@H](N)C[C@@H]2N)[C@H](N)[C@@H](O)[C@@H]1O | inactive | inactive | inactive | 
53 | Oc1ccc(Cl)cc1Sc1cc(Cl)ccc1O | inactive |  | 13.3 µM (active) | 
54 | c1ccc(-c2ccc(C(c3ccccc3)n3ccnc3)cc2)cc1 (stereo unspecified) | inactive |  | inactive | 
55 | C[n+]1c2cc(N)ccc2cc2ccc(N)cc21 (tested in a mixture with another compound) |  |  |  | 14.9 µM (active)
56 | CCCN1CCCC[C@H]1C(=O)Nc1c(C)cccc1C | inactive | inactive | inactive | 
57 | CN(C)/N=N/c1nc[nH]c1C(N)=O | inactive |  | inactive | 
